# Bioassay records deposited in PubChem BioAssay by several laboratories.
# Most compounds without a hit are left out; they make up all but 1.7% or so of the library.
# HTR5A inv ctr = inverse agonist of human HTR5A in OPRM1-OPRD1 counter-screen; P47898; HTR5A cell line, luminescence, inverse agonism; inhibition, % at 9.3 µM; hit rate 0.083% among 340,000; AID 504634; in the data active = inhibition mostly above about 23%, no sharp cut-off; inactive = mostly below about 18%
# Target sequence (P47898 whole entry, looked up): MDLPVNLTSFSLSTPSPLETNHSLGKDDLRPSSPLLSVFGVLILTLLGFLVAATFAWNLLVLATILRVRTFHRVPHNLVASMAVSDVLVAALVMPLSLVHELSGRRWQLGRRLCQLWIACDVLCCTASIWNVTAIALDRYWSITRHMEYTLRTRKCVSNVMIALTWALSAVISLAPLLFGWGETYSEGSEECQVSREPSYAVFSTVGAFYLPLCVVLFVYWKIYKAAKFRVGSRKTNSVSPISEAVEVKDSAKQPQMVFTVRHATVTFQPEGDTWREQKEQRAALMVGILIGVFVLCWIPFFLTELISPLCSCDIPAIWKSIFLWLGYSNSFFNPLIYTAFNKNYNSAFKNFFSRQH
# V-ATPase pHluor = regulators of yeast V-ATPase proton transport | S. cerevisiae, pHLuorin cytosolic pH fluorescence | response, % at 10 µM | hit rate 0.37% among 350,000 | AID 504577; in the data active = response mostly above about 7.3%, no sharp cut-off; inactive = mostly below about 5.4%; also: actives read high
# beta cell repl = induces beta-cell replication in MIN6 cells | AID 2380 | proliferation, % at 10 µM | MIN6 cells proliferation, ATPlite luminescence, 48 h; cells starved in 0.2% serum; 100% = growth in 10% serum | hit rate 0.29% among 330,000;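 active = compounds whose signal lies at least 3.5 SD above the mean of all wells on their plate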
# OPRM1-OPRD1 ag = OPRM1-OPRD1 heterodimerization agonism; cells, luminescence; activation, % at 9.3 µM; hit rate 0.3% among 340,000; AID 504326; in the data active = activation above about 18%
# OPRM1-OPRD1 inv = mu-delta opioid heterodimer inverse agonism. P35372+P41143. hit rate 0.21% among 340,000. inhibition, % at 9.3 µM. AID 504357. cell-based MOR-DOR heterodimer luminescence; in the data active = inhibition above about 22%, passing the limit was not always enough
# HTR5A ag = counter-screen for OPRM1-OPRD1 agonists: human HTR5A agonism. AID 504692. activation, % at 9.3 µM. P47898. HTR5A agonist assay, luminescence, cell-based. hit rate 0.61% among 340,000; in the data active = activation mostly above about 9.5%, no sharp cut-off; inactive = mostly below about 7.6%
# V-ATPase pH SP = yeast V-ATPase proton transport regulation | shares compounds with V-ATPase pHluor | S. cerevisiae pHLuorin cytosolic pH | response, % at 10 µM | hit rate 2% among 980 | AID 602197; in the data active = response above about 24%
# A number is an active result; – = inactive; · = not tested or not shown.
SMILES,HTR5A inv ctr,V-ATPase pHluor,beta cell repl,OPRM1-OPRD1 ag,OPRM1-OPRD1 inv,HTR5A ag,V-ATPase pH SP
COc1cc(C(=O)NCCC2=CCCCC2)ccc1OCc1c(C)noc1C,–,–,–,–,–,–,·
COc1ccc(/C=N/NC(=O)C2c3ccccc3-c3ccccc32)cc1,–,26.6,–,–,–,–,–
CC1CCN(C(=O)Cn2cnc3c(cnn3C(C)(C)C)c2=O)CC1,–,11,–,–,–,–,–
O=C(CSc1nnc(-c2ccccc2)o1)NC(=O)Cc1ccccc1,–,–,–,–,–,–,–
O=C1C2C3C=CC(C3)C2C(=O)N1c1nccs1 (stereo not drawn),–,9.4,–,–,–,–,–
C=CCNC(=O)/C(=C\c1ccc(Br)cc1)NC(=O)c1ccccc1OC,–,–,–,–,–,–,·
OCCN(CCO)Cc1csc2ccccc12,–,12,–,–,–,–,–
COC(=O)c1ccc(-n2c(C)cc(C(=O)CSc3cccc[n+]3[O-])c2C)cc1,–,11.6,–,–,–,–,–
CCOC(=O)c1nc2ccccc2c(=O)[nH]1,–,–,–,–,–,–,–
COc1ccc2nc(NCCNC(=S)NCCCN3CCOCC3)c(C#N)cc2c1,–,–,–,–,–,–,·
O=C1C=CC(=Nc2ccc3c(c2)Cc2cc(F)ccc2-3)O1,–,–,·,–,–,–,99.6
O=C(CN(C(=O)c1csnn1)c1ccc(Br)cc1)NC1CCCCC1,–,–,–,–,–,–,·
C[C@@H]1Cn2cnc(C(=O)N[C@@H](C)c3ccccc3)c2C(=O)N1,·,4.2,·,·,·,·,–
CC(C)[C@H](CO)N(Cc1cccc(F)c1)c1nc(Nc2cccc(Cl)c2)c2ncn(C(C)C)c2n1,–,–,–,–,–,–,·
Cc1ccc(SCCC(=O)N2CCCC2)cc1,–,–,–,–,–,–,·
N#CC(C#N)=C1C=CC=CN1/C(=C\c1ccco1)C(=O)c1ccc(-c2ccccc2)cc1,–,–,·,–,–,–,·
CN(CC(=O)Nc1ccc(N2CCOCC2)cc1)C(=O)CC(c1ccccc1)c1ccccc1,–,12,–,–,–,–,–
CC(C(=O)Nc1ccc(O)cc1C(=O)O)N1C(=O)/C(=C\c2cccs2)SC1=S (stereo not drawn),–,–,–,–,–,–,·
CC(=O)c1nn(-c2cccc(C)c2)cc1C(=O)c1cccc(Br)c1,–,5.5,–,–,–,–,–
Cc1ccc(NC(=O)c2ncn(CCCN3CCN(c4ccccn4)CC3)n2)cc1C,–,13,·,–,–,–,–
COc1ccc(C(=O)C2CCCN(C(=O)C3=CCCC3)C2)cc1OC (stereo not drawn),–,10.1,–,–,–,–,–
Cc1ccc(C(=O)NNC(=O)CCn2nnc3ccccc32)cc1,–,11.0,–,–,–,–,–
CCS(=O)(=O)N1CCC(NC(=O)C(Cc2cccc(OC)c2OC)NC(C)=O)CC1 (stereo not drawn),–,–,–,–,–,–,·
CCOc1ccc(C2C(C#N)=C(N)SC(N)=C2C#N)c(OCC)c1,–,12.2,–,–,–,–,–
O=C(O)c1cc(NC(=O)c2ccc3c(c2)C(=O)N(Cc2ccccc2)C3=O)cc(C(=O)O)c1,–,7.6,–,–,–,–,–
SMILES,HTR5A inv ctr,V-ATPase pHluor,beta cell repl,OPRM1-OPRD1 ag,OPRM1-OPRD1 inv,HTR5A ag,V-ATPase pH SP
CC(=O)NC(CC(=O)OCC(=O)Nc1ccc2c(c1)OCO2)c1ccccc1 (stereo not drawn),–,–,–,–,–,–,·
O=C(CSc1nc2ccccc2[nH]1)N1CCN(c2ccccc2)CC1,–,–,–,–,–,–,·
N#Cc1cccc(C(=O)OCC(=O)N2CCCc3ccccc32)c1,–,9.2,–,–,–,–,–
Cc1ccc2[nH]c(=O)c(CN(Cc3ccccc3Cl)C(=O)N3CCOCC3)cc2c1,–,16.2,–,–,–,–,–
Fc1cccc(Cl)c1CNn1cn[nH]c1=S,–,11,–,–,–,–,–
COCCn1c(=O)[nH]c2cc(C(=O)N3CCN(c4ccccc4OC)CC3)ccc2c1=O,–,10.0,–,–,–,–,–
CCOC(=O)CSc1nc2ccccc2c(=O)[nH]1,–,10,–,–,–,–,–
Cc1ccc(S(=O)(=O)/N=C2\C=C(Nc3ccc(O)cc3)C(=O)c3ccccc32)cc1,–,–,–,–,–,–,·
OC(CNCCC1C=Nc2ccccc21)Cn1c2ccc(Cl)cc2c2cc(Cl)ccc21 (stereo not drawn),–,–,·,–,–,–,·
CN1CCN(C2CC(=O)N(Cc3ccc(N4CCCC4=O)cc3)C2=O)CC1 (stereo not drawn),–,10.7,–,–,–,–,–
COC(=O)CNc1nc(-c2cccnc2)nc2ccccc12,–,–,–,–,–,–,·
COC(=O)CCCC1=CC2=CC(=O)C(C)(OC(=O)c3cccs3)C(=O)C2=CN1c1ccccc1 (stereo not drawn),–,–,–,–,–,–,·
O=C(CSc1n[nH]c(=O)[nH]c1=O)Nc1c(Cl)cc(Cl)cc1Cl,–,12.6,–,–,–,–,–
CC(Oc1cc(F)ccc1[N+](=O)[O-])C(=O)Nc1ccc(S(=O)(=O)N2CCCC2)cc1 (stereo not drawn),–,14.9,–,–,–,–,–
O=c1[nH]c(CN2CCN(c3ccccc3O)CC2)nc2ccccc12,–,14.3,–,–,–,–,–
O=C(NNc1nc2ccccc2s1)c1ccc(F)cc1,–,5.8,–,–,–,–,–
O=C(O)c1ccc(-c2nnc(-c3ccc([N+](=O)[O-])cc3)o2)cc1,–,9.4,–,–,–,–,–
Cc1nn(CC#N)c(=O)n1-c1ccc(C(C)C)cc1,–,–,–,–,–,–,·
COCOCCn1cc(CN2CCS(=O)(=O)N(Cc3ccc(-c4ccc(OC)nc4)cc3)C(C)C2=O)nn1 (stereo not drawn),·,7.8,·,·,·,·,–
Cc1ccc(C(=O)OCC(=O)NCc2cccs2)cc1,–,9.9,–,–,–,–,–
Cc1cc(/C(N)=N/OC(=O)Nc2ccc(Cl)cc2)no1,·,–,–,·,·,·,·
O=C(NNS(=O)(=O)c1ccccc1[N+](=O)[O-])c1ccccc1Cl,–,11.8,–,–,–,–,–
Cc1ccc(S(=O)(=O)N2CCN(C(=O)COC(=O)c3cccnc3Cl)CC2)c(C)c1,–,12.7,–,–,–,–,–
CC(C)NC(=O)COc1ccccc1C#N,–,14,–,–,–,–,–
COC(=O)c1ccc(C2NC(=S)N(c3ccccc3)C(C)=C2C(=O)Nc2ccccc2OC)cc1 (stereo not drawn),–,11,–,–,–,–,–
O=C(Nc1ccc(F)c(F)c1)C1CCN(S(=O)(=O)c2cccs2)CC1,–,8.3,–,–,–,–,–
